High-throughput results (PubChem BioAssay)
ALOX12 inhib: qHTS Assay for Inhibitors of 12-hLO (12-human lipoxygenase) | actives 0.12% (n = 150,000) | AID 1452, 2008 | Potency, µM (series often up to 57.1 µM), without a hit: top-dose activity change, negative = inhibition, hits mostly inhibitors | purified 12-hLO, xylenol orange hydroperoxide absorbance | Polyunsaturated fatty acid lipoxygenase ALOX12 (Homo sapiens), P18054; active means well fitted inhibition curve with a large enough effect; inconclusive means small, poorly fitted or top-dose-only effect; further: potency means the concentration at half of the fitted maximal effect; nearly all actives have a fitted effect of over 55% in size
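Lipoxygenase turnover measured by absorbance at 573 and 405 nm after Fe-XO development. Human 12hLO 150 nM, arachidonate 40 uM, pH 7.0 Hepes buffer with detergent; 15 min compound preincubation, 30 min reaction.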
LMNA splice mod: qHTS Assay for Modulators of Lamin A Splicing. Potency, µM (doses to about 46.1 µM), inactives show top-dose ratio change, negative = inhibition, hits mostly inhibitors. HeLa LMNA splicing GFP/RFP minigene ratio, 48 h. actives 0.01% (n = 200,000). AID 1487, 2009; active means well fitted inhibition curve with a large enough effect in the signal ratio, with a control signal flat, not every such curve was filed as active; inconclusive means small, poorly fitted or top-dose-only effect, or effect the other way, or a change in a side signal; the % refers to the signal ratio; further: potency means the concentration at half of the fitted maximal effect
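Read-out is the ratio of GFP to DsRed2 object intensity, acquired by 488 nm laser-scanning cytometry on HeLa lamin A-EGFP minigene reporter cells. Compound incubation 48 hrs at 37 °C in Opti-MEM with 2% FBS; DMSO 0.5% final.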
PNC assembly inh: High Content Assay for Compounds that inhibit the Assembly of the Perinucleolar Compartment. PC3M PTB-GFP, PNC prevalence imaging, 16 h; stronger effect = lower value. activity change (PNC), negative = inhibition, % at 10 µM. actives 3.1% (n = 140,000);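 active means readout at or below -70, meaning at least 70% loss of cells showing the perinucleolar compartment, a nuclear body marking cancer cells; inconclusive means readout between -30 and a set limit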;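 further: plate controls were DMSO wells for no effect and camptothecin positive control wells for full effect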
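Read-out is percentage of cells bearing a perinucleolar compartment, from automated 20x imaging of fixed, Hoechst-stained PC3M PTB-GFP cells. Cells were seeded 4 h, then exposed 16 h to compound (23 nl of library stock) in duplicate plates.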
ALDH1A1 block: qHTS Assay for Inhibitors of Aldehyde Dehydrogenase 1 (ALDH1A1) | Aldehyde dehydrogenase 1A1 (Homo sapiens), P00352 | Purified ALDH1A1, NADH fluorescence, propionaldehyde substrate | actives 7.3% (n = 220,000) | Potency, µM (doses to about 75.3 µM), for the others: top-dose activity, negative = inhibition, actives largely listed as inhibitors;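 further: potency means the concentration at half of the fitted maximal effect; plate controls were no enzyme wells and a reference inhibitor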
HPGD block: qHTS Assay for Inhibitors of HPGD (15-Hydroxyprostaglandin Dehydrogenase) | actives 4.3% (n = 150,000) | AID 894, 2007 | Potency, µM, without a hit: top-dose activity change, negative = inhibition, usual class: inhibitors | purified HPGD, NADH fluorescence kinetic, PGE2 substrate | 15-hydroxyprostaglandin dehydrogenase [NAD(+)] (Homo sapiens), P15428; further: potency means the concentration at half of the fitted maximal effect
Target sequence (P15428 whole entry, looked up): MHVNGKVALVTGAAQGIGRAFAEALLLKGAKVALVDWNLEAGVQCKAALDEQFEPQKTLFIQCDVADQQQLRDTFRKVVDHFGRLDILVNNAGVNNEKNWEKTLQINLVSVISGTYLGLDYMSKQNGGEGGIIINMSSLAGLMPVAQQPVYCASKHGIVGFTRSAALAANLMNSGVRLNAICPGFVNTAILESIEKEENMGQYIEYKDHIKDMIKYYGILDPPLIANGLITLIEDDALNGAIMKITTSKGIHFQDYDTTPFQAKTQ
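NADH formation kinetics: reaction with 30 uM PGE2 and 1 mM NAD+ (final), 20 nM enzyme, Tris-HCl pH 8 with Tween 20, after 15 min compound preincubation at room temperature. Fluorescence change, last versus first of five reads.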
* = called active by the depositor; u = inconclusive; x = no result given; [ ] = dose if it differs, or a comment. This is a sample that favours compounds with a hit; in the whole collection about 10% have one here. Unless noted, the call rests on the fitted dose curve; in most records, active means well fitted inhibition curve with a large enough effect (not every such curve was filed as active); inconclusive means small, poorly fitted or top-dose-only effect, or another doubt; inactive means no such curve, though single readings can be large or run the other way. Unless noted, on the % scale 0 is the no-effect control and ±100 the full control effect.

SMILES	ALOX12 inhib	LMNA splice mod	PNC assembly inh	ALDH1A1 block	HPGD block
CC(C)N1CCC(=NNc2ccc(S(=O)(=O)N3CCOCC3)cc2[N+](=O)[O-])CC1	1%	-3%	-4	28µM*	-8%
CCN(CC)C(=S)Nc1ccc([N+](=O)[O-])cc1	-4%	-6%	33	u	-8%
CC1(C)Cc2c(c(N3CCOCC3)nc3sc4c(NCc5ccco5)nnnc4c23)CS1	-14%	-5%	-81*	u	-26%
O=C1C=CC(=O)c2c(O)c(Cl)c(Cl)c(O)c21	u	u	x	1.3µM*	u
O=C(O)CCN=C1CCCc2ccccc2N1	3%	-10%	8	32µM*	-13%
CN(C)S(=O)(=O)c1ccc(C(=O)NCCS(=O)(=O)N2CCN(c3ccccc3)CC2)cc1	x	10%[46 µM]	x	x	x
Cc1cc(C)cc(N2C(=O)CN(Cc3sccc3C)C2=S)c1	-2%	u	-28	0%	28µM*
Cc1cc(NS(=O)(=O)c2ccc(NC(=O)c3ccc(Br)o3)cc2)nc(C)n1	x	6%[46 µM]	x	u	x
CN(C)c1ncc2nc(-c3cc(F)cc(F)c3)c(=O)n(C)c2n1	x	11%	x	u	x
O=C(CSc1nnc(CNC(=O)c2ccccc2F)o1)NCCc1ccccc1	-4%	-4%	25	-7%	-9%
O=C(CSc1ccc(-c2cccs2)nn1)NCc1ccccc1Cl	16%	-15%	u	0%	32µM*
Cc1ccc(C(=O)Nc2ccc3c(c2)OCO3)o1	-7%	5%	-21	-8%	-13%
CC1CCc2nc(NC(=O)CN3CCN(c4ccccc4)CC3)sc2C1 (stereo unspecified)	-13%	u	34	u	-1%
COc1ccc(C2SCCN2S(=O)(=O)c2ccc(NC(C)=O)cc2)cc1 (stereo unspecified)	0%	u	-29	-12%	-13%
CCN(CC)S(=O)(=O)c1cc(C(=O)Nc2cccnc2)ccc1Cl	0%	-18%	u	4.5µM*	-7%
CC(C)Oc1ccc(C(=O)NCc2ccco2)cc1	2%	-9%	51	-8%	18µM*
N#C/C(=C\c1cc([N+](=O)[O-])c(N2CCOCC2)cc1N1CCOCC1)c1nc2ccccc2[nH]1	0%	-17%	6	-14%	14µM*
CCc1cc(=O)oc2cc(C)cc(OCC(=O)C(C)(C)C)c12	x	-25%[46 µM]	x	u	x
CC(=O)C1C(=O)c2c(cccc2[N+](=O)[O-])C1=Nc1ccc(S(N)(=O)=O)cc1 (stereo unspecified)	x	u	x	22µM*	x
CCCc1[nH]nc2c1C(c1ccc(OC)cc1OC)C(C#N)=C(N)O2 (stereo unspecified)	-13%	8%	17	u	-6%
CC/C=C\C/C=C\C/C=C\CCCCCCCCCC(=O)O	0%	x	x	2%	-6%
CCCCN1CSC(=S)N(Cc2ccccc2)C1	3%[11.4 µM]	x	x	3.5µM*	-21%
CNS(=O)(=O)c1cccc(C(=O)OCC(=O)N(CCC#N)c2ccccc2)c1	x	-11%[46 µM]	x	4%	x
CCOC(=O)c1c(C)c(C(=O)NC(C)COC)c(C)n1CC (stereo unspecified)	3%	-6%	-102*	4%	-19%
COc1ccccc1CNC(=O)C1CCN(S(=O)(=O)c2c(C)noc2/C=C/c2c(C)cc(C)cc2C)CC1	x	-12%[46 µM]	x	x	x
SMILES	ALOX12 inhib	LMNA splice mod	PNC assembly inh	ALDH1A1 block	HPGD block
CC(=O)Nc1ccc(C(C#N)c2ccccc2)cc1 (stereo unspecified)	x	9%[46 µM]	x	14µM*	x
O=C(Oc1ccccc1)N1CCC2(CC1)CCN(c1ncccn1)CC2	-5%	x	x	u	-16%
CCOC(=O)c1cc(-c2ccc(OC)cc2)n(CCC(=O)NC2CCC(C)CC2)c1C (stereo unspecified)	x	-17%[46 µM]	x	x	x
N#Cc1c(-c2ccccc2)c(C#N)c2nc3ccccc3n2c1N	-1%	u	u	u	-13%
O=S(=O)(c1ccccc1)c1nc(-c2ccccc2)oc1N1CCOCC1	x	x	x	3.5µM*	x
CCOc1ccc(-c2cc3c(=O)n(CC(=O)NCc4ccc(C)cc4)ccn3n2)cc1	x	-1%[46 µM]	x	x	x
COc1ccc(CC2NCCC3(O)CCCCC23)cc1 (stereo unspecified)	-3%	0%	-7	16µM*	-19%
NC(=O)COc1ccc(=O)n(-c2ccccc2)n1	-2%	3%	1	u	-4%
CC(C)NC(=O)Cc1csc2nc(-c3ccccc3)cn12	x	4%[46 µM]	x	x	x
O=[N+]([O-])c1ccc(N2CCN(C(=S)Nc3cccc(F)c3)CC2)cc1	x	u	x	14µM*	x
O=C(Nc1nc2c(F)cc(F)cc2s1)C1CC(=O)N(Cc2ccco2)C1 (stereo unspecified)	x	x	x	14µM*	x
CN(C)/C=C/c1oc2ccc(O)cc2c1[N+](=O)[O-]	x	x	x	15%	x
COCCn1c(SCC(=O)N(C)C2CCS(=O)(=O)C2)nc2ccccc2c1=O (stereo unspecified)	x	5%[46 µM]	x	9%	x
CC(C)CCN(CCC(C)C)C(CO)(CO)CO	x	x	x	28µM*	x
COc1ccc(-c2n[nH]c(=S)n2-c2ccc3c(c2)OCCO3)cc1	-5%	16%	-11	-9%	25µM*
C=C1c2c(Cl)ccc(O)c2C(O)=C2C(=O)[C@@]3(O)C(O)=C(C(N)=O)C(=O)[C@@H](N(C)C)[C@@H]3[C@@H](O)[C@H]12	-6%[25.6 µM]	u	x	u	-21%
CC(CC1C(C#N)=C(N)SC(N)=C1C#N)c1ccccc1 (stereo unspecified)	-7%	-10%	16	10µM*	14µM*
Cc1ccc(N/C(C(Cl)=C(Cl)Cl)=C(/Cl)[N+](=O)[O-])c(C)c1	-4%	u	-8	3.5µM*	-24%
CN(C)c1ccc(C(=O)OCC(=O)NCCC2=CCCCC2)cc1	x	-3%[46 µM]	x	35µM*	x
Cn1nc(C(=O)NCc2cccnc2)c2ccccc2c1=O	1%	0%	-17	9%	3%
COc1ccc(-c2nc(NC(=O)c3n[nH]c(=O)c4ccccc34)sc2C)cc1	0%	u	-114*	0%	-13%
COc1cc(NC(=O)c2cc(C3CC3)on2)c(OC)cc1Cl	-5%	3%	2	u	u
